Values without a mark were called inactive. Calls of active or inactive are those of the source. The call rests on the fitted dose curve; in most records, active means well fitted curve in the direction sought with a large enough effect in the repeat runs; inconclusive means weak or mixed curves; inactive means flat fitted curve, though single readings scatter.
Assay: qHTS assay to test for compound auto fluorescence at 535 nm (green) in HepG2 cell free culture (AID 720686)
Conditions: Cell-free medium, green autofluorescence 485/535 nm; series mostly up to 91.3 µM; fluorescence, % of fluorescein control: at the top concentration
From the text: U.S. Tox21 Program National Center for Advancing Translational Sciences [NCATS] NIH Chemical Genomics Center [NCGC] U.S. Environmental Protection Agency [EPA] National Institutes of Environmental Health Sciences [NIEHS] National Toxicology Program [NTP] U.S. Food and Drug Administration [FDA] Tox21 Assay Overview: Compound auto fluorescence often interferes with screening of the compound library against various biological targets and signaling pathways. Some of these compounds may have fluorophoric properties. Such properties may interfere with the assay outputs resulting in false positives and/or negatives. To decrease such complications and ensure the compound activities are relevant in terms of biological response, the Tox21 10K compound library was screened for auto fluorescence. From the fluorophores used as reporter signals in our screening assays, the auto fluorescence equivalencies of compounds against three fluorophores have been evaluated: Triamterene, Fluorescein and Rose Bengal sodium for blue, green and red fluorescence, respectively. The fluorescence intensities were measured using Excitation/Emission wavelengths at 405/460nm, 485/535nm and 540/590nm for blue, green and red labels, respectively. This assay includes the green fluorescence data.
Tox21 Assay Protocol Summary: 5 uL of culture medium (MEM containing 10% FBS) per well was dispensed into black wall/clear bottom 1536-well plates using a Multidrop Combi Dispenser (ThermoFisher Scientific, Waltham, MA). After 23 nL compound or DMSO vehicle was transferred into assay plate by a pintool work station (Kalypsys, San Diego, CA), fluorescence intensities in the assay plates were measured by an Envision (PerkinElmer, Shelton, CT) plate reader using three labels for measuring blue, green and red fluorescence at […] 460, 535 and 590nm respectively.
On the % scale 0 is the no-effect control and ±100 the full control effect.

SMILES | fluorescence, % of fluorescein control | outcome
CC(O)C(C)O (stereo not given) | -0.0259% [at 95.7 µM] | 
CC(=O)c1cccnc1 | 0.0712% | 
CCCCCCC/C=C/C=O | -0.106% | 
COc1ccc(/C=C/c2cc(OC)cc(=O)o2)cc1 | -0.0703% [at 46 µM] | 
CC(Cc1ccccc1)(NC(=O)CN)c1ccccc1 (stereo not given) | -0.0461% [at 46 µM] | 
CCCCCCCCCCCC(=O)OCC | 0.0174% | 
CCOc1cc(OCC)c(C(C)=O)cc1OCC | 0.0251% | 
O=C(OC1C[C@H]2CC[C@@H](C1)[N+]21CCCC1)C(O)(c1ccccc1)c1ccccc1 (stereo not given in full) | -0.0302% [at 46 µM] | 
NC(=O)c1cc[n+](CC2=C(C(=O)[O-])N3C(=O)[C@@H](NC(=O)Cc4cccs4)[C@H]3SC2)cc1 | -0.0061% [at 18.6 µM] | 
CC(=O)Nc1cccc(N)c1 | -0.144% [at 95.7 µM] | 
CCCCOc1ccc(N)cc1 | -0.018% | 
CCCCCCCCOCCCN | -0.0431% | 
OCCc1ccncc1 | 0.0285% | 
CC(=O)OCC(=O)[C@@]1(O)CC[C@H]2[C@@H]3CCC4=CC(=O)C=C[C@]4(C)[C@@]3(F)[C@@H](O)C[C@@]21C | -0.0779% [at 18.6 µM] | 
CC(C)(C)c1ccc(CCC=O)cc1 | -0.006% | 
O=C(O)c1c2ccccc2cc2ccccc12 | -0.0148% | 
O=Cc1ccc(Cl)c([N+](=O)[O-])c1 | -0.0541% | 
COC(=O)c1cc(Cl)ccc1[N+](=O)[O-] | -0.0312% | 
CCCCCCCCCCCCSC#N | 0.121% | 
C=CC(C)CCC=C(C)C (stereo not given) | 0.0215% | 

SMILES | fluorescence, % of fluorescein control | outcome
O=C(Nc1ccccc1)c1cc([N+](=O)[O-])ccc1Cl | -0.023% | 
CC1(C)CC(=O)CC(C)(C)N1 | -0.0255% | 
CC(C)CC(C)(C)C | 0.0208% [at 95.7 µM] | 
O=C(c1ccc(Cl)cc1)c1ccc(Cl)cc1 | -0.0202% | 
O=c1[nH][nH]c2ccccc12 | -0.0474% [at 95.7 µM] | 
c1ccc(CCNc2nc(-c3ccccc3)cs2)cc1 | 0.0159% [at 46 µM] | 
CC(C)(C)NCC(O)COc1ccc(NC(=O)NC2CCCCC2)cc1 (stereo not given) | 0.0101% [at 46 µM] | 
CC/C=C/CCO | 0.0988% [at 95.7 µM] | 
O=C(O)c1ccc(O)c(O)c1 | -0.107% | 
Cc1nc2sccn2c(=O)c1CCN1CCC(=C(c2ccc(F)cc2)c2ccc(F)cc2)CC1 | 0.103% [at 46 µM] | 
CC1=C(C)C(=O)C(CCCCC#CCCCC#CCO)=C(C)C1=O | -0.0084% [at 46 µM] | 
COc1cccc([C@H](O)C2CCN(CCc3ccc(F)cc3)CC2)c1OC | -0.0012% | 
O=C(O)c1cccnc1Nc1cccc(C(F)(F)F)c1 | 0.0259% [at 46 µM] | 
C=CC(=O)OCCCCCCCCCC | -0.0074% | 
C/C=C1\[C@H]2C=C(C)C[C@]1(N)c1ccc(=O)[nH]c1C2 | 0.112% [at 46 µM] | 
C=Cc1ccc(C=C)cc1 | -0.131% [at 95.7 µM] | 
Cc1c(N=C=O)cccc1N=C=O | 0.0039% [at 95.7 µM] | 
CCCC(=O)OCc1ccccc1 | 0.0548% | 
CCCCOC(=O)CC#N | -0.0105% [at 95.7 µM] | 
CCOC(C)OCC |  | inactive
